HP1b chromo inh – HTS for Inhibitors of HP1-beta Chromodomain Interactions with Methylated Histone Tails. Potency, µM (highest dose often 114 µM), inactives show at the highest dose activity change, negative = inhibition, most hits filed as inhibitors. 0.56% of 390,000 active. AlphaScreen HP1-beta / biotin-H3K9me3 peptide binding; note: nearly all actives have a fitted effect of over 70% in size
Target sequence (P83916 whole entry, looked up): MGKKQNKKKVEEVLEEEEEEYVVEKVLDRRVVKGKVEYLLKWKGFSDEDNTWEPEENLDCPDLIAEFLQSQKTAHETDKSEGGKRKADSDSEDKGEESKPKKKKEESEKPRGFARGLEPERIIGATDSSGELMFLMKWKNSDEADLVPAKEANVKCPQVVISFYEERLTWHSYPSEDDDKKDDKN
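AlphaScreen: HP1-beta (50 nM) preformed 30 min with biotin-H3(1-18)K9me3 peptide (50 nM) in PBS pH 7.4, 0.01% Tween-20. Compound added for 30 min at RT, then streptavidin donor/nickel chelate acceptor beads (10 ug/mL) for 30 min.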
PLK1 PBD block – qHTS for Inhibitors of PLK1-PDB (polo-like kinase 1 - polo-box domain): Primary Screen; Plk1 PBD binding of FITC phosphopeptide, fluorescence polarization; Potency, µM, for inactives: max response, negative = inhibition, usual class: inhibitors; 2.8% of 360,000 active; note: series mostly up to about 57 µM; % is set by controls: 0 for no effect and ±100 for the full control effect; nearly all actives have a fitted effect of over 65% in size
BAZ2B inh – qHTS Assay for Inhibitors of BAZ2B. AlphaScreen BAZ2B-H3K14Ac peptide displacement. Potency, µM (doses to about 114 µM), for the others: at the top dose activity change, negative = inhibition, actives largely listed as inhibitors. 4.4% of 360,000 active. AID 504333, 2011; note: % is set by controls: 0 for no effect and ±100 for the full control effect; nearly all actives have a fitted effect of over 60% in size
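AlphaScreen displacement of biotin-H3(5-23)K14Ac peptide (50 nM final) from BAZ2B (50 nM final) in PBS pH 7.4, 0.01% Tween-20; complex preformed 30 min RT, then compounds (top 110 uM) 30 min RT, beads 20 min dark.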
Sfp PPTase inh – qHTS Assay for Inhibitors of Bacillus subtilis Sfp phosphopantetheinyl transferase (PPTase). 4'-phosphopantetheinyl transferase ffp (Bacillus subtilis), Q9F4F7. Biochemical Sfp PPTase activity, qHTS. Potency, µM, inactives show largest response in the series, negative = inhibition, hits mostly inhibitors. 3.5% of 310,000 active;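 note: the enzyme is Sfp with the accession as filed and its product quenches rhodamine fluorescence; 0% = enzyme reaction without inhibitor and -100% = no enzyme wells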
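Reaction rates are the 30-min fluorescence difference (ex 525, em 598 nm) in wells containing 15 nM Sfp, 5 uM rhodamine-CoA and 12.5 uM BHQ-2-YbbR at pH 7.6 with 10 mM MgCl2.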
JMJD2A Tudor – qHTS Assay for Inhibitors of JMJD2A-Tudor Domain; Lysine-specific demethylase 4A (Homo sapiens), O75164; AlphaScreen JMJD2A-Tudor / H3K4me3 peptide binding; Potency, µM (doses to about 114 µM), without a hit: at the highest dose activity change, negative = inhibition, most hits filed as inhibitors; 4.4% of 390,000 active; AID 504339, 2011; note: % is set by controls: 0 for no effect and ±100 for the full control effect; nearly all actives have a fitted effect of over 50% in size
G9a block – qHTS Assay for Inhibitors of Histone Lysine Methyltransferase G9a; Histone-lysine N-methyltransferase EHMT2 (Homo sapiens), Q96KQ7; G9a H3K9 monomethylation, AlphaScreen, 2 h; Potency, µM (highest dose often 102 µM), for inactives: at the top dose activity, negative = inhibition, usual class: inhibitors; 8.8% of 350,000 active; note: % is set by controls: 0 for no effect and ±100 for the full control effect; nearly all actives have a fitted effect of over 75% in size
Target sequence (Q96KQ7 913-1193 limits assumed): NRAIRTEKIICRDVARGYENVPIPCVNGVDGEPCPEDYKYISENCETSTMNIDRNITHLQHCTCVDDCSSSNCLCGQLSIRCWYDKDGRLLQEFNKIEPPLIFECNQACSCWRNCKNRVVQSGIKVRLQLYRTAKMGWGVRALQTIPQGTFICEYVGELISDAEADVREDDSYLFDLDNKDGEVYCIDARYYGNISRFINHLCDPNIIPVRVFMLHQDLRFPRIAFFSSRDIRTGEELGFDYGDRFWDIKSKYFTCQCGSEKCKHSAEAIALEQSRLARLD
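AlphaScreen detection with an anti-monomethyl H3K9 antibody quantified product after a 2 h room-temperature reaction containing 500 nM biotinylated H3K9 peptide, 20 µM SAM and 20 nM enzyme, which had been preincubated 15 min with compound.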
Starred values were filed as active, the others as inactive; ? = inconclusive; / = no result shown; ! = a repeat was not active; [ ] = dose if it differs, or a comment. Most compounds without a hit are left out; they make up all but 12% or so of the library. Calls come from the whole dose curve; as a rule, active = well fitted curve in the direction sought with a large enough effect; inconclusive = small, poorly fitted or top-dose-only effect, or another doubt; inactive = no such curve, though single readings can be large; an effect the other way counts as inactive or inconclusive. Potency is the fitted concentration of half-maximal effect.

SMILES	HP1b chromo inh	PLK1 PBD block	BAZ2B inh	Sfp PPTase inh	JMJD2A Tudor	G9a block
O=C(NCCNC1CCCCC1)c1ccco1	?	-8%	?	-5%	3.5µM*	45µM*
COCc1nn2c(=O)cc(N3CCNCC3)nc2s1	/	/	/	/	-3%	/
CC(=O)Nc1ccc(S(=O)(=O)NCCNS(=O)(=O)c2ccc(NC(C)=O)cc2)cc1	23%	-2%	7%	2%	-21%	?
COc1ccc(CCNC(=O)Cn2c(=O)c3cccn3c3ccc(F)cc32)c(OC)c1	20%	/	-11%	/	-20%	-25%[59 µM]
Nc1c(-c2ccccc2)sc2ccc3ccccc3[n+]12	27%	?	-37%	35µM*	5%	1µM*
O=S(=O)(CCc1ccccc1)c1ccccc1	/	/	/	-15%	/	/
O=C(CN1C(=O)C2C3CC(C(Br)C3Br)C2C1=O)OCC(=O)c1cccc([N+](=O)[O-])c1 (centres undefined)	-13%	21µM*	/	10%	-1%	0%
Cc1nnsc1C(=O)NNS(=O)(=O)c1cc(C(F)(F)F)cc(C(F)(F)F)c1	39%	-4%	-24%	6%	2%	4%
Cc1ccc(-c2ccccc2)n1-c1cccc(C(=O)O)c1	-6%	-12%	-35%	-20%	?	50µM*
O=C(CCN1C(=O)/C(=C/c2ccc(Cl)cc2)SC1=S)Nc1ccc(C(=O)O)cc1	71µM*	30µM*	-16%	-4%	?	?
COc1ccc(S(=O)(=O)Nc2ccc(NC(C)=O)cc2)cc1OC	27%	0%	-2%	7%	-9%	-4%[12.7 µM]
CC(C)(C)[C@H](NC(=O)c1ccc(N)c(Cl)c1)C(=O)N1CCC[C@H]1C(=O)N[C@H](C#N)Cc1nn[nH]n1	/	/	-38%	/	/	?
COC(=O)c1cc2oc(C)cc2n1CC(=O)Nc1ccc(C(C)C)cc1	8%	/	-14%	/	-28%	-44%[59 µM]
COc1ccccc1CNC(=O)CCn1c(=O)c2cccn2c2cccnc21	30%	/	?	/	-14%	-32%[59 µM]
CN1CCN(S(=O)(=O)c2cccc(C(=O)N(C)CC(=O)Nc3ccc(Cl)c(Cl)c3)c2)CC1	23%	-14%	/	/	-13%	/
Cc1ccc(C(=O)CSC2=NC(N)=C(C#N)C3(CCCCC3)C2C(N)=O)cc1 (centres undefined)	?	?	-35%	45µM*	?	40µM*
CCc1n[nH]c(=S)n1/N=C/c1ccc(-c2ccc(Br)cc2)o1	50%	-4%	/	/	-15%	/
Nc1cc(-c2ccccc2)ccc1O	-22%	21µM*	?	-15%	?	22µM*
Clc1ccccc1N=C1NN=C(c2cccs2)CS1	14%	-19%	/	-6%	-30%	89µM*
S=C(NCCCN1CCOCC1)Nc1ccc(-c2nc3ccccc3[nH]2)cc1	-13%	24µM*	/	35µM*	-19%	32µM*
COc1cccc(NC(=O)CN(CCc2ccccc2)S(=O)(=O)c2ccc(Cl)cc2)c1	-19%	/	?	/	28µM*	14µM*
CC(=O)Nc1ccc(SCCN2CC[C@@H](C(C)(C)C)CCC2=O)cc1	33%	11µM*	2%	/	-5%	24%[2.33 µM]
C=CCN(CC=C)S(=O)(=O)c1ccc(C(=O)Nc2nnc(COC)o2)cc1	52%	-2%	?	11%	-28%	23%[12.7 µM]
O=C1/C(=N/n2cnnc2)c2ccccc2N1Cc1ccccc1	/	/	-8%	45µM*	/	?
O=C(O)c1cccc(-c2ccc(/C=N/n3cnnc3)o2)c1	28%	-9%	-29%	0%	-2%	-13%[59 µM]
SMILES	HP1b chromo inh	PLK1 PBD block	BAZ2B inh	Sfp PPTase inh	JMJD2A Tudor	G9a block
Cc1cc(C)c(S(=O)(=O)N2CCN(c3ccccn3)CC2)c(C)c1	40%	1%	8%	/	5%	10%[0.501 µM]
CC(=O)c1cc(C(=O)c2ccccc2)sc1Nc1ccccc1	170%	8%	43%	79µM*	79%	49%[59 µM]
Cc1ccc(-c2nc(S(=O)(=O)c3ccc(C)cc3)c(N3CCOCC3)o2)cc1	?	-14%	?	-46%	79µM*	4.5µM*
COC(=O)c1ccc(C)c(NC(=O)CN(c2ccccc2)S(=O)(=O)N(C)C)c1	-1%	21µM*	-13%	14%	-14%[11.4 µM]	6%
NCCc1cnc[nH]1	32%	-14%	?	?	-21%	8.4µM*!
CCOc1ccc(C(=O)Nc2ccc3nc(SCC(=O)N(C)c4ccccc4)sc3c2)cc1	12%	/	-7%	/	-23%	-4%[59 µM]
Clc1ccc(-n2cccc2/C=N/n2cnnc2)cc1	23%	-1%	-4%	-12%	-10%	-15%
O=C(O)/C(=C\c1ccco1)NC(=O)c1cccc2ccccc12	-11%	?	?	79µM*	89µM*	/
Cc1ccc(S(=O)(=O)Nc2nc(C)c(C)s2)cc1	44%	-24%	-28%	-6%	-9%	22µM*
CCOc1cc(C#N)c(-n2nnc3c(sc4nc(C)cc(C)c43)c2=O)cc1OCC	7%	/	-16%	/	-14%	16µM*
c1ccc2c(c1)CCOC2CNCCCN1CCCCC1 (centres undefined)	38%	2%	-1%	15%	-12%	22µM*
Cc1oc2ccc(O)c(CN3CCN(C)CC3)c2c1C(=O)Nc1cccc(C(F)(F)F)c1	11%	/	-15%	/	-27%	-27%[59 µM]
C[C@H](C(=O)OCO/N=[N+](\[O-])N1CCCC1)c1cccc2ccccc12	5%	/	/	56µM*	-28%	/
COc1ccc(C(=O)/C=C(/C)N(C)C)cc1	9%	-6%	-1%	14%	40µM*	45µM*
Cc1nc(Nc2ccc(Cl)cc2Cl)sc1C(=O)Nc1ccccc1	17%	-4%	-4%	8%	-10%	21%[59 µM]
CC(=O)N1CCN(CCS(=O)(=O)c2ccc(Br)cc2)CC1	34%	-1%	-3%	/	0%	26%[59 µM]
CCOC(=O)C1CCN(S(=O)(=O)c2cc3c4c(c2)CC(=O)N4CCC3)CC1	38%	/	-17%	/	-4%	4%[59 µM]

Screening data (PubChem BioAssay)
